The record followed here is PubChem BioAssay AID651815 (National Center for Advancing Translational Sciences (NCATS), 2012).

In all, about 2,100 compounds went through this assay and about 1,100 (52%) were called active. Roughly 29% stayed inconclusive and do not appear here. So high a share suggests a set chosen from earlier hits. Some of the results follow. Values without a mark were called inactive. Calls follow the shape of the dose curve; as a rule, active = well fitted inhibition curve with a large enough effect; inconclusive = small, poorly fitted or top-dose-only effect; inactive = no such curve, though single readings can be large or run the other way.
% is scaled to controls: 0 for no effect and ±100 for the full control effect; potency is read from the fitted curve at half-maximal effect.

Chain of DNA dC->dU-editing enzyme APOBEC-3F (Homo sapiens) (Q8IUX4 whole entry, looked up): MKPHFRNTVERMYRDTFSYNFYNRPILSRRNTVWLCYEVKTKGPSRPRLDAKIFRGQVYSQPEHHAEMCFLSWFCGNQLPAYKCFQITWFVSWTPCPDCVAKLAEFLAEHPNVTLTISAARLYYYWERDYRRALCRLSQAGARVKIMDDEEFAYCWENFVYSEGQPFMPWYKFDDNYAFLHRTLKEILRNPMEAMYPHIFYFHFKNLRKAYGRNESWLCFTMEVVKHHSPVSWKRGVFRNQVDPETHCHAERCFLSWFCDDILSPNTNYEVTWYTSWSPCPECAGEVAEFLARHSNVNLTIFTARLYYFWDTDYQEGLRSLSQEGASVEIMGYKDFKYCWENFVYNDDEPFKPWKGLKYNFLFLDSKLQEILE

The assay concerns the target DNA dC->dU-editing enzyme APOBEC-3F (Homo sapiens) (UniProt Q8IUX4). Nature of the assay: qHTS for inhibitors of Vif-A3F interactions: Cherry picks counterscreen. Also: nearly all actives have a fitted effect of over 65% in size. To be noted: HeLa A3F-eYFP/Vif cells, eYFP fluorescence, 24 h; series mostly up to 46.1 µM; activity, negative = inhibitor: at the top concentration. From the text:
The recent discovery and characterization of host restriction factors, which provide a potent defense to invading retroviruses, has provided new targets for antiviral drug development. APOBEC3G (A3G) and APOBEC3F (A3F) are potent cytidine deaminases that block HIV-1 replication; HIV-1 expresses the Vif protein, which counteracts A3G and A3F by binding to them and inducing their proteasomal degradation. The Vif-A3G and Vif-A3F interactions provide two potential targets for development of small molecules which can interfere with the ability of Vif to degrade A3G or A3F. […] To identify inhibitors that can interfere with Vif mediated degradation of A3G and A3F, we have developed Hela cell lines that stably express A3G or A3F tagged with eYFP at the C-terminal end (A3G-eYFP or A3F-eYFP, respectively) and Vif. In the absence of an inhibitor, Vif induces degradation of A3G-eYFP and A3F-eYFP, and the cells are not fluorescent. In the presence of an inhibitor, it is expected that Vif will be unable to degrade A3G-eYFP and/or A3F-eYFP, resulting in an increase in yellow fluorescence. In this counterscreen assay, Vif A3F was screened against the cherry picks ordered from the MLSMR. NIH Chemical Genomics Center [NCGC] NIH Molecular Libraries Probe Centers Network [MLPCN] MLPCN Grant: MH093245 Assay Submitter (PI): Vinay Pathak, National Cancer Institute
A3F-Vif cells were harvested from T225 flask and resuspended in phenol free OPTI-MEM medium with 5% FBS. Then 5 uL of 140,000 cells/mL resuspended cells was dispensed into each well of low base Aurora COC 1,536-well plates (black walled, clear bottom) using a Multidrop Combi dispenser. After overnight culture at 37 deg C with 5% CO2, a total of 23 nL of compounds at 5 selected concentrations from the NPC or positive control (2 mM stock of MG132) in DMSO was transferred to each well of the assay plate using a pintool (Kalypsys, San Diego, CA), and the plates were further incubated at 37 deg C with 5% CO2 for 24 hours. After that, the plates were measured on Acumen Explorer (TTP Lab Tech). The fluorescence was detected by 488 nm/Ex and […].
In general terms: qHTS replaces the single test concentration by a dilution series.
Take `Cc1ccc2nc(C)c(C(=O)NN=C3CCCCCC3)n2c1`: the “activity, negative = inhibitor” value is -27.5% [at 36.9 µM].

Turning to `Cc1cc(C(=O)N/N=C/c2ccc(C)o2)c2ccccc2n1`, the Potency is 2.23 µM (active). On the same count and under the same terms, for `O=C(Nc1ccc(Oc2ccc(NC(=O)Nc3ccccc3Cl)cc2)cc1)Nc1ccccc1Cl` the value was 18.4 µM (active). `CCn1c(SCC(=O)c2c[nH]c3ccccc23)nnc1-c1cccs1`: the Potency is 18.4 µM (active).

Turning to `Cc1cccc(NC(=O)/C=C/c2ccc([N+](=O)[O-])s2)c1`, the Potency was 7.31 µM (active). In the case of `COc1ccc(N=Cc2sc(O)c3ccccc23)cc1`, the Potency was 15.8 µM (active). Regarding `O=S(=O)(Nc1ccc(C(O)(C(F)(F)F)C(F)(F)F)cc1)c1ccc(Cl)c2nonc12`, the “activity, negative = inhibitor” value is -13.6% [at 36.9 µM].

As for `CCOCCC(=O)Nc1ccc2c(c1)c(=O)n(C)n2C/C=C/c1ccccc1`, the Potency was 15.8 µM (active). Same read-out and setting: for `COc1cccc(C2=CC(c3ccccc3)n3nnnc3N2)c1` (stereo not given) the value was 1.98 µM (active); for `Cc1ccc(C(=O)CSC2=C(C#N)C(c3ccco3)C3=C(CCCC3=O)N2)cc1` (stereo not given), 9.94 µM (active); for `CCOc1ccc(NC(=O)N2CC=C(c3c[nH]c4ccccc34)CC2)cc1`, 2.59 µM (active).

Consider `COc1cc(/C=C(\C#N)c2nc3ccccc3[nH]2)ccc1OCc1ccccc1F`, for which the Potency was 16.4 µM (active).

For `CN(C)S(=O)(=O)c1ccc(N2CCCC2)c(C(=O)N2CCN(S(=O)(=O)c3ccc(F)c(F)c3)CC2)c1`, the “activity, negative = inhibitor” value was 7.98% [at 36.9 µM].

As to `c1cc(SC2CCCCC2)cc(-c2nc3cnccn3c2NC2CCCCC2)c1`, the “activity, negative = inhibitor” value is -24.5%. `c1ccc(N=NC2=NN(c3ccccc3)CS2)cc1`: the “activity, negative = inhibitor” value is 0.0565%.

Take `Fc1ccc(CNc2nc3ccccc3n3nnnc23)cc1`: the Potency is 11.6 µM (active). As for `N#C/C(=C/c1ccc(N2CCCCCC2)o1)c1ccc(Cl)cc1`, the Potency is 3.66 µM (active). For the molecule `Cc1ccc2nc3c(cc(S(=O)(=O)c4ccccc4)c(=N)n3Cc3ccco3)c(=O)n2c1`, the “activity, negative = inhibitor” value is -23%. Take `Cc1[nH]c2ccccc2c1/C=C/c1ccnc2ccccc12`: the Potency is 3.26 µM (active). Same read-out and setting: for `C=CCN1C(=O)c2cccc3c(N4CCCCC4)ccc(c23)C1=O` the value was 16.4 µM (active). `Fc1ccc(CNc2nc3ccc(Cl)cc3n3nnnc23)cc1`: the Potency was 6.51 µM (active). As for `CCSc1nccc(-c2nn(-c3ccc(C)cc3)ccc2=O)n1`, the Potency was 7.04 µM (active). As to `COc1cccc2sc(Nc3nc(-c4cc5ccccc5oc4=O)cs3)nc12`, the Potency was 3.14 µM (active).

Turning to `CCn1c(/C=C/c2ccc([N+](=O)[O-])o2)nc2ccccc2c1=O`, the Potency is 11.6 µM (active). Consider `S=c1[nH]cnc2sc(-c3ccccc3)cc12`, for which the “activity, negative = inhibitor” value was 8.41%. As for `Cc1ccc(C(=O)CSc2nc(-c3ccccc3)ccc2C#N)cc1`, the Potency was 16.4 µM (active). Same read-out and setting: with `O=C(N/N=C/c1cccc2ccccc12)c1n[nH]c2c1CCCC2` the figure was 1.98 µM (active); with `CCn1cc(/C=C/c2cc[n+](C)cc2)c2ccccc21`, 0.0498 µM (active).

For the molecule `C[C@H]1CN([C@@H](C)CO)C(=O)Cc2cc(NC(=O)CCC(F)(F)F)ccc2O[C@H]1CN(C)S(=O)(=O)c1ccc(F)cc1`, the Potency was 12.5 µM (active). Take `O=[N+]([O-])c1ccc(/C=C/C2=NN(c3ccccc3)C(c3ccco3)C2)o1` (stereo not given): the Potency is 5.17 µM (active). The same measure, in the same setting: with `O=C(NCc1cccs1)C1CCN(c2ccc(S(=O)(=O)N3CCOCC3)cc2Cl)CC1` the figure was 2.8 µM (active). `N#C/C(=C\c1ccc(N2CCOCC2)o1)C(=O)NCCc1ccccc1`: the “activity, negative = inhibitor” value was 39.2%. `C/C(=N\NC(=S)NC(C)C)c1ccc(C(C)(C)C)cc1`: the “activity, negative = inhibitor” value was -3.08%. Turning to `CCC(C)Sc1ccc(-c2nc3cc(C)ccn3c2NC2CCCCC2)cc1` (stereo not given), the “activity, negative = inhibitor” value is -10.9%. Regarding `Cc1ccc(NC(=O)/C=C/c2ccc([N+](=O)[O-])s2)c(C)c1`, the Potency is 18.4 µM (active). The same measure, in the same setting: for `COc1ccc(C(=O)Nc2sc3c(c2C#N)CCN(C(C)=O)C3)cc1` the value was 9.94 µM (active); for `COc1ccc(-n2nnnc2-c2cccc(OC)c2)cc1`, 1.25 µM (active); for `CC(=O)Nc1sc(/C(C#N)=C/c2ccc(Cl)c(Cl)c2)nc1-c1ccc(C)cc1`, 2.59 µM (active). As to `N#CC1=C(N)Oc2cc(N)ccc2C1c1ccc(F)cc1F` (stereo not given), the Potency was 20.6 µM (active). On the same count and under the same terms, for `NNC(=O)c1oc2nc(-c3ccccc3)cc(-c3ccco3)c2c1N` the value was 16.4 µM (active). Regarding `COc1ccc2c(C)cc(SCC#N)nc2c1`, the Potency was 16.4 µM (active). Regarding `CCN(c1ccc(NC(=O)CCc2nc3sc4c(c3c(=O)[nH]2)CCCC4)cc1)C(C)C`, the “activity, negative = inhibitor” value is -28.5%.

In the case of `COc1cccc(C(=O)Nc2ccc(N3CCCC3)cc2)c1`, the Potency was 5.59 µM (active). The same measure, in the same setting: for `Cc1cc(/C=C2\SC(=S)N(C)C2=O)c(C)n1-c1ccccc1O` the value was 18.4 µM (active). The same measure, in the same setting: with `Cc1ccnc(N/C=C(\C#N)c2nc(-c3cccc(Br)c3)cs2)c1` the figure was 15.8 µM (active).
